Reference: PubChem BioAssay AID894 (National Center for Advancing Translational Sciences (NCATS), 2007)
Hit rate of the full screen: of about 150,000 compounds, about 6,500 (4.3%) were called active. About 12% were inconclusive and are not listed. Only a selection was taken, and actives are over-represented in it overall. A number with no mark means an inactive call. The call rests on the fitted dose curve; in most records, active means well fitted inhibition curve with a large enough effect (not every such curve was filed as active); inconclusive means small, poorly fitted or top-dose-only effect, or another doubt; inactive means no such curve, though single readings can be large or run the other way.

Each compound was assayed against 15-hydroxyprostaglandin dehydrogenase [NAD(+)] (Homo sapiens) (UniProt P15428) (assay: qHTS Assay for Inhibitors of HPGD (15-Hydroxyprostaglandin Dehydrogenase)). Details: purified HPGD, NADH fluorescence kinetic, PGE2 substrate; activity change, negative = inhibition: hits give low values.
Procedure, shortened: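 20 nM HPGD preincubated 15 min at room temperature with compound in 50 mM Tris-HCl pH 8, 0.01% Tween 20. Started with 1 mM NAD+ and 30 uM prostaglandin E2; NADH fluorescence (360/450 nm) read 5 times over 30-s intervals, last minus first.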
On the % scale 0 is the no-effect control and ±100 the full control effect; potency means the concentration at half of the fitted maximal effect.

15-hydroxyprostaglandin dehydrogenase [NAD(+)] (Homo sapiens), sequence (P15428 whole entry, looked up): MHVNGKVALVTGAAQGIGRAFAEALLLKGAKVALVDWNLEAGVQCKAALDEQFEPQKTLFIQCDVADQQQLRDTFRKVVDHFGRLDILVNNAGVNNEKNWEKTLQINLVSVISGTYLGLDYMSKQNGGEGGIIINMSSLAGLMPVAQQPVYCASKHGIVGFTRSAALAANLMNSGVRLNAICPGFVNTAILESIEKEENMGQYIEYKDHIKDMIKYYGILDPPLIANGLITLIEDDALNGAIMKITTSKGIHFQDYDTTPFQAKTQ

Row | Structure (SMILES) | activity change, negative = inhibition | Potency
1 | COC(=O)/C(C#N)=C/c1occc1C | -10.9% | 
2 | O=C1CC(Sc2ncn[nH]2)C(=O)N1c1ccccc1 (configuration not stated) |  | 12.6 µM (active)
3 | O=C(COC(=O)Cc1ccc(F)cc1)Nc1cc(S(=O)(=O)N2CCOCC2)ccc1N1CCCC1 | -3.83% | 
4 | CCCCN1C(=O)CCC(C(=O)O)C1c1ccc(OC)cc1 (configuration not stated) | -3.29% | 
5 | O=C(NNC(=S)NCc1ccccc1)c1ccc(OC(F)F)cc1 | -6.63% | 
6 | CCn1c(=O)cc(SCC(=O)NCCC2=CCCCC2)c2ccccc21 |  | 7.08 µM (active)
7 | CC1CCN(c2ccc(C(=O)Nc3nnc(C4CC4)s3)cc2[N+](=O)[O-])CC1 | -7.37% | 
8 | COC(=O)C(C(=O)OC)[C@@H](NC=O)c1ccccc1 | -1.83% | 
9 | COc1cc(OC)c(-n2cc(-c3ccc(Cl)cc3)[nH]c2=O)cc1Cl |  | 7.08 µM (active)
10 | O=c1c2ccccc2oc2nc(C3CCCCC3)n(Cc3ccco3)c(=O)c12 | -6.04% | 
11 | CCc1c(C)n([O-])c2c([n+]1=O)CCCCC2 | -4.11% | 
12 | COc1ccc(C(=O)n2nc(-c3ccc(Cl)cc3)nc2N)cc1OC | -16.8% | 
13 | CCOc1ccc(S(=O)(=O)N(CC(=O)NCC(F)(F)F)Cc2ccco2)cc1 | -11.9% | 
14 | Cc1ccc(-c2csc3nnc(SCC(=O)NCc4ccco4)n23)cc1 | -10.8% | 
15 | O=C(c1cc(-c2ccccc2O)on1)N1CCCC1 | -29.8% | 
16 | O=c1[nH]c(-c2cccs2)nc2ccccc12 |  | 15.8 µM (active)
17 | O=C(Nc1ccccc1N1CCN(C(=O)c2ccccc2)CC1)c1ccc2c(c1)OCO2 | -1.04% | 
18 | Cc1[nH]n(-c2cccc(Cl)c2)c(=O)c1-c1ccc(Cl)cc1 | -13% | 
19 | CCOC(=O)c1ccc2c(c1)nc(SCC(=O)NC(C)C)n2CC |  | 31.6 µM (active)
20 | CC(Sc1nc2cc(Cl)ccc2s1)C(=O)Nc1ccc2c(c1)OCO2 (configuration not stated) | -22.7% | 
21 | Cc1nc2ccccc2c(=O)n1CCCn1ccnc1 | -6.43% | 
22 | COc1ccccc1-c1nnc(NC(=O)c2ccc3ncsc3c2)o1 | -16.3% | 
23 | CCC(CC)C(=O)Nc1cccc(C(=O)N2CCCC2)c1 | -4.19% | 
24 | Cc1cccc(NC(=O)CSc2nnc(NC(=O)CN3CCOCC3)s2)c1 | -8.48% | 
25 | CCCCC(NS(=O)(=O)c1ccc(C)cc1)C(=O)Oc1ccc2c3c(c(=O)oc2c1)CCC3 (configuration not stated) | -8.04% | 

Row | Structure (SMILES) | activity change, negative = inhibition | Potency
26 | COc1cccc(NC(=S)NCc2ccccn2)c1 | -28.2% | 
27 | COC(=O)C1=C(C)N(C)C(=S)NC1c1ccccc1 (configuration not stated) | -10.8% | 
28 | CCCN1CNC(=S)N(CCc2ccccc2)C1 | 1.42% | 
29 | O=C(Nc1cn(-c2ccccc2)nc1-c1ccccc1)c1ccccc1 | -2.03% | 
30 | O=c1cc(CSc2ccccn2)nc(N2CCN(c3ccccc3)CC2)[nH]1 | -4.21% | 
31 | O=C(O)c1ccc2c(c1)C(=O)N(NC(=O)c1ccc(O)cc1)C2=O | -11% | 
32 | CC(=O)Nc1cccc(/C(C)=N/NC(=O)c2ccccc2Cl)c1 | -5.88% | 
33 | O=C(COc1ccccc1F)NNC(=O)c1ccc(N2CCCCC2)c([N+](=O)[O-])c1 | -21.3% | 
34 | CCCOc1ccc(NC(=O)CC2C(=O)N(C)C(=S)N2Cc2ccc3c(c2)OCO3)cc1 (configuration not stated) | -0.216% | 
35 | O=C(Nc1ccccc1)OCc1cc(-c2ccc(Cl)cc2)on1 | -7.01% | 
36 | NC1=C([N+](=O)[O-])C(c2ccccc2)C2=C(CCCC2=O)O1 (configuration not stated) |  | 20 µM (active)
37 | O=C(NC1CCCCC1)c1ccc(CNc2c(N3CCOCC3)c(=O)c2=O)cc1 |  | 14.1 µM (active)
38 | Cc1cccc2cc(CN(C(=O)c3cccs3)c3ccccc3)c(=O)[nH]c12 | -18.7% | 
39 | C[C@@H](O)c1nc2ccccc2n1N | -7.02% | 
40 | Nc1nnc(SCC(=O)OCc2ccc(Cl)c(Cl)c2)s1 | -17.6% | 
41 | O=C(CSc1nc2ccc([N+](=O)[O-])cc2[nH]1)c1ccc(Cl)cc1 | -4.65% | 
42 | Cc1cc(SCC(=O)c2ccccc2)nc(SCC(=O)c2ccccc2)n1 |  | 28.2 µM (active)
43 | COc1ccc(CC(=O)N/N=C(\C)c2ccccn2)cc1 | -4.24% | 
44 | O=C(NCc1ccco1)c1cc(-c2cccnc2)nc2ccc(Cl)cc12 | -28% | 
45 | COc1ccccc1CNC(=O)c1ccc(SC)cc1OC |  | 22.4 µM (active)
46 | CC(NC(=O)COC(=O)C1CCN(S(=O)(=O)c2ccccc2C(F)(F)F)CC1)c1ccccc1 (configuration not stated) | -6.33% | 
47 | CC(=O)Nc1ccc(S(=O)(=O)Nc2nc3n(n2)C(c2ccccc2)CC(=O)N3)cc1 (configuration not stated) | -6.58% | 
48 | COCCNC(=O)COc1ccccc1C | -18.6% | 
49 | Cc1cc([N+](=O)[O-])c(-c2ccc(/C=N/n3cnnc3)o2)cc1Cl | -28.3% | 
50 | N#Cc1ccccc1Sc1ccccc1C(=O)OCC(=O)NC1CCCCC1 | -19.1% | 

Row | Structure (SMILES) | activity change, negative = inhibition | Potency
51 | Cc1cc(C)cc(C(=O)N2CCN=C2SCc2ccc([N+](=O)[O-])cc2)c1 | -11.7% | 
52 | Cc1ccc(SCCC(=O)NC(C(C)C)C(C)C)cc1 |  | 7.94 µM (active)
53 | COc1cccc(-n2c(SCC(=O)NC3CCCCC3)nc3n[nH]c(C)c3c2=N)c1 |  | 15.8 µM (active)
54 | C=CCn1c(SCC(=O)Nc2nc3ccccc3s2)nnc1-c1ccccc1O | -10.2% | 
55 | O=C(Cc1cccs1)Nc1cccc(-c2nc3ccccc3[nH]2)c1 | -8.46% | 
56 | CCCCOC(=O)c1ccc(NC(c2ccc(C)cc2)P(=O)(OC)OC)cc1 (configuration not stated) | -21.8% | 
57 | O=C(Cn1nnc(-c2ccccc2)n1)NCc1ccc2c(c1)OCO2 | -12.6% | 
58 | O=C(NCCCO)/C(=C\C=C\c1ccccc1)NC(=O)c1ccccc1Cl | -15.4% | 
59 | O=C(CN(Cc1ccccc1)C(=O)c1ccc2c(c1)OCCO2)NCc1ccc2c(c1)OCO2 | -6.78% | 
60 | Cc1ccc(C(=O)OCC(=O)NCc2ccc3c(c2)OCO3)s1 | -10.3% | 
61 | CCn1c(COc2ccc(OC)cc2)nnc1SCC(=O)Nc1cc(OC)ccc1OC | 1.56% | 
62 | Cc1cc(=O)oc(C)c1C(=O)N1CCCCC1 | -2.92% | 
63 | O=C(c1cccs1)n1nc(NCc2ccccc2)nc1NCc1ccccc1 | -18.3% | 
64 | O=C(Nc1nc(-c2ccncc2)cs1)C1COc2ccccc2O1 (configuration not stated) |  | 7.94 µM (active)
65 | COc1cc(OC)cc(-c2nc3ccccc3c(=O)n2NC(=O)c2cccnc2Cl)c1 | -8.81% | 
66 | CN(C)CCSc1nc(N)c2c3c(sc2n1)COC(C)(C)C3 | -15.6% | 
67 | O=C(O)Cc1ccc(NC(=O)c2cccs2)cc1 | -5.78% | 
68 | CCOC(=O)CNC(=O)CSc1nc2cccnc2n1CC | -17.6% | 
69 | CC(CNc1ccc([N+](=O)[O-])c2cccnc12)Nc1c([N+](=O)[O-])cc(C(F)(F)F)cc1[N+](=O)[O-] (configuration not stated) | -20.4% | 
70 | Cc1ccc(Cc2c(C)nc3nc(SCC(=O)NCCN4CCOCC4)nn3c2C)cc1 | -11.4% | 
71 | Cc1cc(F)ccc1S(=O)(=O)Nc1ncnc2scc(-c3ccc(F)cc3)c12 | -6.93% | 
72 | Cc1ccc(OCCCC(=O)N2CCOCC2)c(C)c1 |  | 20 µM (active)
73 | COc1ccc(C(=O)CSc2n[nH]c(N)n2)cc1 | -10.7% | 
74 | COc1ccc2c(c1)c(=O)c(C(=O)c1ccc(Cl)cc1)cn2CC(=O)Nc1ccc(F)cc1 | -6.67% | 
75 | CS(=O)(=O)Nc1ccc(C(=O)N2CCCC2)cc1 |  | 20 µM (active)

Row | Structure (SMILES) | activity change, negative = inhibition | Potency
76 | Cc1ccnc(SCCn2c(Br)nc3c2c(=O)[nH]c(=O)n3C)n1 | -9.47% | 
77 | COC(=O)c1ccccc1NS(=O)(=O)c1ccc2[nH]c(=O)[nH]c2c1 | -11.9% | 
78 | N#C/C(=C(\O)CCl)c1nnc2n1CCCCC2 | 1.76% | 
79 | Cc1nnc(SCc2cc(=O)[nH]c(N3CCN(Cc4ccccc4)CC3)n2)s1 |  | 10 µM (active)
80 | CNC(=S)NNC(=O)c1sccc1OCc1ccccc1 | 1.03% | 
81 | COc1ccccc1NC(=O)CSc1nc2sc(C)c(C)c2c(=O)n1Cc1ccco1 | -18.7% | 
82 | Cc1sc(NC(=O)C2C3CCC(O3)C2C(=O)O)c(C(=O)OC(C)C)c1-c1ccc(Cl)cc1 (configuration not stated) |  | 35.5 µM (active)
83 | Cc1cc2cc(CNC(=O)c3cccs3)ccc2[nH]1 |  | 7.08 µM (active)
84 | Cc1ccc(-n2c(Cc3cccs3)nnc2SCC(=O)OC(C)C)cc1 | -15.1% | 
85 | CCOc1cc(CNCc2ccccn2)ccc1OCC(=O)NC(C)(C)C | -9.37% | 
86 | Cc1ccc(S(=O)(=O)N(CC(=O)Nc2cccc([N+](=O)[O-])c2)Cc2ccc(Cl)cc2)cc1 | -3.74% | 
87 | Cc1ccc(C(=O)NC2CCN(C(=O)N3CCOCC3)CC2)cc1 | -4.3% | 
88 | CC(=O)Nc1ccc(/C(C)=N/NC(=O)CN(c2ccccc2Br)S(C)(=O)=O)cc1 | -3.71% | 
89 | O=C(Nc1cccc(C(=O)N2CCCC2)c1)c1ccccc1 | -13.5% | 
90 | CCOc1ccc(/C=N/OCC(=O)NCc2cccs2)cc1 |  | 15.8 µM (active)
91 | O=C(NCCc1ccccc1)c1ccc(OCCOc2ccccc2)cc1 | -14.9% | 
92 | COc1ccc(-n2c(C)cc(C(=O)CN3C(=O)NC4(CCc5ccccc54)C3=O)c2C)cc1 (configuration not stated) | -8.92% | 
93 | COc1ccc(NC(=O)CSc2nc(NS(=O)(=O)c3ccc(C)cc3)cc(=O)[nH]2)cc1 | -10.9% | 
94 | CCCc1cc(=O)n2[nH]c(SCc3ccccc3)nc2n1 | -15.8% | 
95 | COc1ccc(Cl)cc1NC(=O)Cn1nc(-c2ccc(C)cc2)n(C)c1=S | -0.416% | 
96 | CCc1nnc(NS(=O)(=O)c2ccc(NS(=O)(=O)c3ccccc3)cc2)s1 | 2.28% | 
97 | O=C(CCOc1ccccc1)NCc1ccccc1 | -13.4% | 
